# Compound activity from PubChem.
# The list is not random: actives were taken first. Their share in the collection is about 4.2%.
# NALP1 inh = NALP1 inhibition | S. cerevisiae NALP1/ASC/caspase-1 growth, X-gal OD620, 72 h | inhibition, % at 10 µM | 0.61% of 280,000 active | AID 2071; in the data active = inhibition mostly above about 24%, no sharp cut-off; inactive = mostly below about 32%
# NALP3 yeast inh = blocks the NALP3 inflammasome reconstituted in yeast; Yeast reconstituted NLRP3/ASC/caspase-1, beta-gal luminescence, 24 h; inhibition, % at 10 µM; 0.39% of 330,000 active;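 active = inhibition of 50% or more; inactive = inhibition below 50%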;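 note: plate controls were induced DMSO wells for no effect and uninduced yeast grown without galactose for full effect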
# V-ATPase pHluor = regulators of yeast V-ATPase proton transport; S. cerevisiae, pHLuorin cytosolic pH fluorescence; response, % at 10 µM; 0.37% of 350,000 active; AID 504577; in the data active = response mostly above about 7.3%, no sharp cut-off; inactive = mostly below about 5.4%; note: actives read high
# tim23-1 inh = growth inhibitors of tim23-1 mutant yeast | S. cerevisiae tim23-1 growth, BacTiter-Glo luminescence, 24 h | AID 463212 | inhibition, % at 20 µM | 1.3% of 330,000 active;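 active = growth inhibition of the mutant yeast at or above 50%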;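 note: temperature-sensitive mutant grown at 25 °C; plate controls were DMSO-treated mutant yeast for no effect and medium wells lacking yeast for full effect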
# tim10-1 inh = tim10-1 yeast growth inhibition; 2.2% of 330,000 active; S. cerevisiae tim10-1 ts strain growth, BacTiter-Glo, 24 h; inhibition, % at 20 µM;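 active = inhibition of at least 40%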;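 note: mutant grown at 25 °C; 0% = DMSO wells with yeast and 100% = wells holding no yeast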
# TIM10 inh = growth inhibitors of TIM10 yeast strain. inhibition, % at 10 µM. S. cerevisiae TIM10 strain growth, BacTiter-Glo luminescence, 24 h. 1.4% of 330,000 active. AID 463195;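 active = inhibition of 40% or more at the single tested concentration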;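 note: wild-type TIM10 isogenic control strain grown at permissive 25 °C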
# tim10-1 confirm = tim10-1 yeast growth inhibition, confirmed; 56% of 7,400 active; inhibition, % at 20 µM; shares compounds with tim10-1 inh; AID 463213; S. cerevisiae tim10-1 ts strain growth, BacTiter-Glo, 24 h;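 active = inhibition of yeast growth at or above a set limit in either of two repeat tests at 20 µM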;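 note: tim10-1 mutant grown at permissive 25 °C to find synthetic lethal compounds; 0% = DMSO yeast wells and 100% = medium wells without yeast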
# tim10 confirm = confirmation of TIM10 yeast growth inhibitors; shares compounds with TIM10 inh; S. cerevisiae tim10 strain growth, BacTiter-Glo luminescence, 24 h; inhibition, % at 10 µM; 63% of 4,600 active;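 active = inhibition of yeast growth at or above a set limit in either of two replicates at 10 µM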;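 note: this counterscreen used the strain with wild-type TIM10; 0% = yeast with DMSO and 100% = medium wells lacking yeast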
# tim23-1 conf = confirmation of tim23-1 mutant yeast growth inhibitors; AID 463218; S. cerevisiae tim23-1 growth, BacTiter-Glo luminescence, 24 h; shares compounds with tim23-1 inh; 83% of 4,400 active; inhibition, % at 20 µM;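 active = inhibition above about 39% in either of two replicate wells at 20 µM, limit read from the data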;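 note: temperature-sensitive tim23-1 mutant grown at 25 °C; 0% = DMSO wells with yeast and 100% = medium wells without yeast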
# The depositor's hits bear a star; / = no result given.
SMILES,NALP1 inh,NALP3 yeast inh,V-ATPase pHluor,tim23-1 inh,tim10-1 inh,TIM10 inh,tim10-1 confirm,tim10 confirm,tim23-1 conf
Cc1cc(C(=O)Nc2nc3ccc(S(C)(=O)=O)cc3s2)c(C)o1,24,6,-1,-1,34,7,/,/,/
O=C(NC(=S)Nc1ccc(Br)c(Cl)c1)C1CC1,9,24,2,62*,43*,25,22,/,54*
Cc1ccc(C)n1-c1ccsc1C(=O)CC#N,-8,2,1,6,1,-1,/,/,/
CC1(C)Cc2c(C#N)c(SCCC#N)nc(N3CCOCC3)c2CO1,-2,6,2,9,6,-13,/,/,/
O=C(Nc1ccc(Oc2ccc(Cl)cc2)c(Cl)c1)c1cc(I)cc(I)c1O,29,16,4,59*,54*,31,52*,/,60*
C[n+]1c(/C=C/c2ccc(O)cc2)ccc2ccccc21,5,29,3,27,18,38,/,/,/
CC(=O)N1CCN(c2ccc(NC(=O)c3ccc(F)cc3)cc2)CC1,23,8,5,1,1,5,/,/,/
Cc1ccc(C(=O)Nc2ncc(Cc3ccccc3)s2)o1,1,19,-1,57*,53*,49*,50*,50*,54*
O=C1C(SCCO)=C(SCCO)C(=O)c2ccccc21,/,32,-1,80*,86*,52*,93*,38*,75*
N#CC(C#N)=Cc1cc2ccccc2nc1N1CCCCC1,29,13,-6,78*,53*,41*,42*,13,71*
Cc1cc([N+](=O)[O-])nn1CCCC(=O)NC(C)c1ccccc1 (centres undefined),16,14,-3,-3,7,9,/,/,/
N/C(Cc1ccc([N+](=O)[O-])cc1)=N\OC(=O)c1ccc([N+](=O)[O-])cc1,12,14,-3,67*,59*,84*,74*,86*,84*
COC(=O)C(NNc1ccc(F)cc1)(NC(=O)c1ccccc1)C(F)(F)F (centres undefined),34,/,2,/,/,/,/,/,/
CCOc1cc(/C=C2\C(=O)N(c3cccc(C(F)(F)F)c3)C(=O)c3ccccc32)ccc1O,0,3,-2,65*,42*,30,34*,/,47*
COc1cccc(C(c2nnnn2Cc2ccccc2)N2CCN(C(=O)c3ccco3)CC2)c1OC (centres undefined),15,2,5,33,23,20,/,/,/
O=C(c1ccc2c(c1)OCCO2)C1CCN(S(=O)(=O)c2ccccc2F)CC1,5,23,-3,53*,50*,42*,43*,30,48*
O=C(c1ccccc1Oc1ccc(C(F)(F)F)cc1[N+](=O)[O-])N1CCOCC1,18,22,-3,14,26,9,/,/,/
Cc1cccc(-n2c(-c3ccco3)n[nH]c2=S)c1,6,1,-2,18,16,3,/,/,/
CCn1c(Sc2ccc(N)cc2Cl)nc2ccccc21,22,31,1,66*,47*,44*,50*,47*,47*
COC(=O)c1c(NC(=O)CSc2ncn[nH]2)sc(C)c1C,/,19,4,0,14,14,/,/,/
O=C(NC(=S)Nc1ccccc1[N+](=O)[O-])c1ccccc1,15,29,0,29,38,14,/,/,/
Fc1ccc(CN2CCN(c3ncnc4scc(-c5ccc(F)cc5)c34)CC2)cc1,5,11,2,54*,50*,26,46*,/,53*
O=C(OC1CCCCC1)c1ccc(NC(=O)c2ccco2)cc1,8,11,-2,54*,44*,23,30,/,70*
CN(C)c1cccc(C(=O)OCC(=O)N(C)c2ccccc2)c1,19,13,-2,52*,48*,30,48*,/,50*
Cc1ccc(C(=O)Nc2ccc(Br)c(C(F)(F)F)c2)cc1,16,-16,-2,67*,75*,63*,45*,63*,62*
SMILES,NALP1 inh,NALP3 yeast inh,V-ATPase pHluor,tim23-1 inh,tim10-1 inh,TIM10 inh,tim10-1 confirm,tim10 confirm,tim23-1 conf
NC(=O)c1c(NC(=O)c2cccs2)sc2c1CCCCCC2,14,25,3,59*,46*,23,12,/,58*
Cc1ccc(S(=O)(=O)CC(=O)c2ccc(C(C)(C)C)cc2)cc1,14,26,0,20,21,22,/,/,/
Clc1ccc(CSc2nncn2-c2ccc3c(c2)OCCO3)cc1,6,28,-1,52*,41*,22,33*,/,47*
Cc1ccc(CSc2nnc(CS(=O)Cc3ccc(Cl)cc3Cl)n2C)cc1 (centres undefined),34,-2,2,51*,47*,47*,37*,48*,44*
O=C(CCCN1C(=O)c2ccccc2C1=O)Nc1ccc(S(=O)(=O)N2CCOCC2)cc1,14,-10,-5,12,14,8,/,/,/
COc1ccc(C(=S)N2CCCC2)cc1Br,-11,20,-2,11,5,-9,/,/,/
Cc1sc2nc(SCC(=O)NCCCO)n(-c3ccccc3)c(=O)c2c1C,14,27,-2,5,-1,0,/,/,/
CC(=O)N1c2ccc(S(=O)(=O)N3CCC(C(=O)NC4CCC(C)CC4)CC3)cc2CC1C (centres undefined),24,-3,4,-7,8,3,/,/,/
S=c1[nH]ncn1/N=C/c1cccc(Oc2ccccc2)c1,-10,36,1,56*,61*,52*,46*,0,56*
Cc1sc2ncnc(N3CCN(C(=O)c4ccco4)CC3)c2c1C,-3,9,-2,10,14,-3,/,/,/
Cc1ccc(CS(=O)(=O)c2ncc(Cl)c(C(=O)Nc3ccc(OC(F)F)cc3)n2)cc1,10,49,-4,65*,44*,-46,-11,/,52*
Oc1c(C(c2ccccn2)N2CCC(Cc3ccccc3)CC2)cc(Cl)c2cccnc12 (centres undefined),14,15,/,55*,43*,27,28,/,68*
CCc1c(O)nc(SCc2ccccc2)n(C(C)CC)c1=O (centres undefined),11,2,1,52*,41*,37,45*,/,48*
OCCOCCNc1ncnc2c1c(-c1ccccc1)cn2-c1ccccc1,-1,18,2,50*,47*,26,4,/,46*
